Inhibition data for 40 compounds are collected here from PubChem BioAssay.

The structures appear in SMILES notation. Values without a mark were called inactive. The source made the active and inactive calls.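 The calls were made as follows: active = inhibition above the hit cutoff set in the earlier primary screen (cut at about 27% in these data); inactive = the rest.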

Protein phosphatase methylesterase 1 (Homo sapiens), sequence (Q9Y570 whole entry, looked up): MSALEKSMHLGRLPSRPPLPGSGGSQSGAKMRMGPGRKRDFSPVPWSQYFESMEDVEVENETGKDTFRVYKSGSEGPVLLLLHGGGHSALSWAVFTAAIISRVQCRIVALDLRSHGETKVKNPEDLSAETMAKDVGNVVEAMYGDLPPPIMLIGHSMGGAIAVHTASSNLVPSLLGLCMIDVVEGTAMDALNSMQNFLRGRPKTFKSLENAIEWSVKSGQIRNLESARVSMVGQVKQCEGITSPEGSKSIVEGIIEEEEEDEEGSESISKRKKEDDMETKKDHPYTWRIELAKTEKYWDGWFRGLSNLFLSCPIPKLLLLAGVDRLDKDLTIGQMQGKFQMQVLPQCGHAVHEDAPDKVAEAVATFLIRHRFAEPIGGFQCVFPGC

The assay concerns the target Protein phosphatase methylesterase 1 (Homo sapiens) (UniProt Q9Y570). Description: PME-1 inhibitor activity retest, confirmation, biochemical, fluorescence polarization, FP-Rh probe, triplicate (AID 2171).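 Also: 0% = enzyme with DMSO and 100% = wells lacking PME-1.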 The following applies: recombinant PME-1, FP-Rh probe fluorescence polarization; at 5.9 µM; active compounds read high. On the technique in general: Polarisation of emitted light reports the rotation of a fluorescent probe.
Broadly, the inhibition is the drop in the measured response relative to a control, in per cent. For the compound `Cc1ccc(NC(=S)NNc2ccc([N+](=O)[O-])cc2S(=O)(=O)Nc2ccccc2C(=O)O)cc1C`, the inhibition is 60.2% (active).
The value for `COc1ccc(C(=O)c2sc3nc(-c4ccccc4)ccc3c2N)cc1` was 11.8%; that for `N#CC/C(N)=N/Nc1nc2ccccc2nc1Cc1ccccc1` was -1.36%; that for `O=C1C=C(N2CCOCC2)c2ccccc2C1=O` was 41% (active).
Consider `COc1ccc2c(c1)CC/C(=C\Nc1ccc3c(c1)OCO3)C2=O`, for which the inhibition is 36.9% (active).
Turning to `Oc1ccc(/C=N/Nc2ccnc3cc(Cl)ccc23)cc1O`, the inhibition was 5.4%.
Consider `COc1ccc(/C=N/NC(=O)c2cc3c(OC)ccc(OC)c3[nH]2)cc1O`, for which the inhibition was 37.8% (active).
The value for `CC(=O)Oc1ccc2c(c1)Oc1cc(OC(C)=O)ccc1C21OC(=O)c2ccccc21` was 148% (active).
With `Cc1cc(C)c2[nH]c(O)c(N=NC3=NC(=O)CS3)c2c1` the figure was 32% (active).
The value for `CC(=O)NC(c1cccs1)c1cc([N+](=O)[O-])c2cccnc2c1O` (stereo not given) was 12%.
As for `CCCSc1nnc(NC(=O)c2sc3nc(-c4cccs4)ccc3c2N)s1`, the inhibition is 37.4% (active).
The value for `COc1ccc(-c2sc(Nc3ccc(F)c(F)c3F)nc2CCC(=O)NN)cc1` was 24.1%.
With `CCc1cc(/C(Cc2ccc3ccccc3n2)=N\O)c(O)cc1O` the figure was 30.8% (active).
The value for `Cc1cc(N(C)C)ccc1N=Nc1ccc2ncccc2c1` was 42.3% (active).
In the case of `O=C1CN(C(=O)c2cc3ccccc3oc2=O)C(c2ccccc2)c2cc(F)ccc2N1` (stereo not given), the inhibition was 18.1%.
The value for `O=C(c1ccc2c(c1)OCO2)N1CCCC(c2ccccc2)C1` (stereo not given) was 22%.
The value for `CCOC(=O)C1=C(C)Nc2ccccc2N/C1=N\S(=O)(=O)c1cccc(Cl)c1` was 18.7%; that for `COc1ccc(OC)c(-c2c3cc(O)c(=O)cc-3oc3cc(O)c(O)cc23)c1` was 169% (active); that for `COc1cc2c(cc1NC(=O)Nc1cccc(C)c1)oc1ccccc12` was 12.2%.
In the case of `Cc1cc(N/N=C/c2ccc(O)c(C)c2O)nc(-c2ccccc2O)n1`, the inhibition was 27.9% (active).
For the compound `Cc1ccc(/C=N/Nc2ccnc3cc(Cl)ccc23)c(C)c1`, the inhibition was 53.3% (active).
The value for `Cc1ccc(S(=O)(=O)N2CCOCC2)cc1NC(=O)COC(=O)c1ccccc1OCc1c(C)noc1C` was 16.8%.
With `Cc1sc2ncnc(OCC(=O)N3CCN(S(=O)(=O)c4ccc(Cl)cc4)CC3)c2c1C` the figure was 11.1%.
With `Cc1ccc(-c2ccccc2NC(=O)CS(=O)CC(=O)Nc2ccc(C)c(Cl)c2)o1` (stereo not given) the figure was 0.73%.
For the compound `Cc1ccc(-c2c(C(=O)N/N=C/c3c[nH]c4ccccc34)nnn2-c2nonc2N)cc1`, the inhibition was 21.9%.
The value for `CCN(c1ccccc1)S(=O)(=O)c1ccc(OC)c(NC(=O)CNCCc2ccccc2)c1` was 19.9%.
With `Cc1ccc(-n2[nH]c(C)c(/C=N/Nc3ccc([N+](=O)[O-])cc3[N+](=O)[O-])c2=O)cc1C` the figure was 33.5% (active); with `O=C(O)/C(CC(=O)c1ccc(Cl)cc1)=N/Nc1ccc([N+](=O)[O-])cc1[N+](=O)[O-]`, 42.7% (active).
With `Nc1c(N2CCCC2)cc(Cl)c2nonc12` the figure was 18.8%; with `COc1ccc(-c2cc(-c3ccc(Cl)cc3)n[nH]2)c(O)c1`, 16.9%; with `Cc1[nH]c(N=Nc2ccccc2)nc1N=Nc1ccccc1`, 55.2% (active).
With `COc1cccc(NC(=O)Nc2ccc3c(c2)N(C)C(=O)CS3)c1`, the inhibition is 9.42%.
On to `CC1=Nc2ccccc2/C1=C/c1sc(=N)n(-c2nccs2)c1O`, for which the inhibition was 40.4% (active).
With `O=C(O)CCNc1ccc(NCCC(=O)O)c2c1C(=O)c1ccccc1C2=O` the figure was 16.7%; with `CCCCN(C)CCCNC(=O)c1cn(CC)c2ccc(S(=O)(=O)N3CCc4ccccc4C3)cc2c1=O`, 53.6% (active); with `Cc1ccc(S(=O)(=O)/N=C2/C=C(Sc3ncn[nH]3)C(=O)c3ccccc32)cc1`, 54.4% (active).
With `CCOC(=O)N1CC=C2C(C#N)=C(N)C(C#N)(C#N)[C@H](c3cccs3)C2C1` (stereo not given in full) the figure was 35.2% (active); with `Cc1cc(N/N=C/c2c(O)ccc3ccccc23)nc(-c2ccccc2O)n1`, 23.6%.
In the case of `CC1(C)CC(=O)C2=C(C1)N1C(=C(C#N)C2c2ccc(Cl)cc2)N=C(N)c2ccccc21` (stereo not given), the inhibition is 44% (active).
With `C=CCn1c(NS(=O)(=O)c2ccccc2)c(S(=O)(=O)c2ccc(C)cc2)c2nc3ccccc3nc21` the figure was 8.89%.
